Measured values: PubChem BioAssay (Tox21)
Inconclusive results are not listed. A number with no mark means an inactive call. Activity calls are given as the source filed them. Calls follow the shape of the dose curve; as a rule, active = well fitted cell-killing curve with a large enough effect in the repeat runs; inconclusive = weak or mixed curves; inactive = flat fitted curve, though single readings scatter.

Experiment: qHTS assay to identify small molecule antagonists of the TGF-beta/Smad signaling pathway - cell viability counter screen (AID 1346824); also: nearly all actives have a fitted effect of over 50% in size
Settings: SBE-bla HEK293T viability, CellTiter-Glo luminescence; series mostly up to 76.8 µM; viability change, negative = cytotoxic: at the top concentration
Text: U.S. Tox21 Program National Center for Advancing Translational Sciences [NCATS] NIH Chemical Genomics Center [NCGC] U.S. Environmental Protection Agency [EPA] National Institutes of Environmental Health Sciences [NIEHS] National Toxicology Program [NTP] U.S. Food and Drug Administration [FDA] Tox21 Assay Overview: Transforming growth factor beta (TGF-beta) superfamily consists of a large number of structurally related dimeric proteins that act as hormones or local mediators in regulating a wide range of biological functions. This superfamily includes TGF-betas themselves, the bone morphogenetic proteins (BMPs) and the activins. These ligands induce oligomerization of serine/threonine receptor kinases and phosphorylate the cytoplasmic signaling molecules of Smad protein family. CellSensor SBE-bla HEK 293T cell line (Life Technologies, Carlsbad, CA), responsive to TGF-beta was used to screen Tox21 10K compound library for identification of agonists/antagonists of the Smad signaling pathway. This cell line contains a beta-lactamase reporter gene under control of the Smad binding element (SBE) stably integrated into HEK 293T cells. Also cytotoxicity of the compounds was tested in parallel by measuring the cell viability using CellTiter-Glo assay system in the same wells.
Tox21 Assay Protocol Summary: SBE-bla HEK 293T cells were dispensed at 4,000/well in 5 uL of assay medium into black wall/clear-bottom 1536-well plates using a Multidrop Combi (ThermoFisher Scientific, Waltham, MA) dispenser. After the assay plates were incubated at 37 C and 5% CO2 for an overnight, 23 nL of compounds dissolved in DMSO, positive controls or DMSO only was transferred to the assay plate by a Pintool station (Kalypsys, San Diego, CA). Compound transfer was followed by the addition of 1 uL of 0.25 ng/mL TGF-beta1 or assay buffer using two separate tips of Flying Reagent Dispenser (FRD, Aurora Discovery, San Diego, CA). The assay plates were incubated at 37 C and 5% CO2 for 5 hr. One uL of LiveBLAzer B/G FRET substrate (Life Technologies) was added using a Flying Reagent Dispenser (FRD, Aurora Discovery, San Diego, CA) and the plates were incubated at room temperature for 2 hr. Fluorescence intensity (405 nm excitation, 460 nm and 530 nm emissions) was measured using an Envision plate reader (PerkinElmer, Shelton, CT). For cytotoxicity read, 4 uL of CellTiter-Glo reagent (Promega Corporation, Madison, WI) was added to each well of the assay plates using FRD. After 30 min incubation at room temperature, the luminescence intensity was measured using ViewLux plate reader (PerkinElmer).
% is scaled to controls: 0 for no effect and ±100 for the full control effect.

| Structure (SMILES) | viability change, negative = cytotoxic | outcome |
| --- | --- | --- |
| C=C(C)[C@H]1CN[C@H](C(=O)O)[C@H]1CC(=O)O | 1.34% [at 35.3 µM] |  |
| CC(C)(N)Cc1ccc(Cl)cc1 | 1.36% [at 35.3 µM] |  |
| CN(C)CCN(C)C | 14.6% |  |
| Cn1c(CCCC(=O)O)nc2cc(N(CCCl)CCCl)ccc21 | 9.57% [at 35.3 µM] |  |
| CCC(C)C(C)(COC(N)=O)COC(N)=O (stereo not given) | -0.845% [at 35.3 µM] |  |
| O=[N+]([O-])CCO | 5.61% |  |
| O=P(O)(O)CN(CP(=O)(O)O)CP(=O)(O)O |  | inactive |
| CCN(CCO)CCO | -15.2% |  |
| CCOC(=O)C(SP(=S)(OC)OC)c1ccccc1 (stereo not given) | 10.5% |  |
| CCOC(=O)CCl | -0.0754% |  |
| O=P(O)(O)c1ccccc1 | -1.02% |  |
| CC(C)[C@]12CC(=O)[C@H](C)[C@H]1C2 | -0.0569% |  |
| C=CC(=O)OCCN(C)C | 1.62% |  |
| BrCCc1ccccc1 | 19.6% |  |
| C=CCCC#N | 3.29% |  |
| Cc1ccc2c(c1)C1CN(C)CCC1N2 (stereo not given) | 0.721% [at 15.8 µM] |  |
| CC(C)(C)C(=O)C(Cl)Cl | 9.74% |  |
| CCOC(=O)c1ncn2c1CN(C)C(=O)c1c(I)cccc1-2 | 2.49% [at 35.3 µM] |  |
| COC1=CC(=O)O[C@@H](/C=C/c2ccccc2)C1 | -12.2% |  |
| CC1N=C(N)OC1c1ccccc1 (stereo not given) | 1.14% |  |

| Structure (SMILES) | viability change, negative = cytotoxic | outcome |
| --- | --- | --- |
| COc1cccc(C=O)c1 | -1.61% |  |
| CC(C)(C)c1cc(O)ccc1O |  | inactive |
| CC(Cc1ccccc1)NCCn1cnc2c1c(=O)n(C)c(=O)n2C (stereo not given) | 1.33% |  |
| CCC(=O)OC1(c2ccccc2)CCN(C)CC1 | -0.56% |  |
| C#CCOC(=O)/C=C(C)/C=C/CC(C)CCCC(C)C (stereo not given) | -10.6% |  |
| CS(=O)(=O)Cl | -4.01% |  |
| O=c1[nH]c2ccccc2o1 | -5.66% |  |
| NCCOS(=O)(=O)O | 1.51% |  |
| CNC(=O)NC(O)C(Cl)(Cl)Cl (stereo not given) | -0.839% [at 35.3 µM] |  |
| C=CC1(C)OC(=O)N(c2cc(Cl)cc(Cl)c2)C1=O (stereo not given) |  | inactive |
| Cc1cc(OC(=O)N(C)C)nn1C(=O)N(C)C | -7.25% |  |
| Oc1ccc(Cc2ccc(O)cc2)cc1 | 8.8% |  |
| COC[C@@H](NC(C)=O)C(=O)NCc1ccccc1 | -3.9% [at 35.3 µM] |  |
| CC(C)(O)C(Cl)(Cl)Cl | -6.57% [at 35.3 µM] |  |
| C=CCc1cc(OC)c2c(c1)OCO2 | 4.96% |  |
| O=C(O)CBr | 10.1% |  |
| CNC(=O)Oc1ccccc1C(C)C | 14.5% |  |
| CC(Cl)(Cl)Cl | 2.3% |  |
| CCCOC(=O)c1cncn1C(C)c1ccccc1 (stereo not given) | 9.11% [at 35.3 µM] |  |
| CCCCCCCCSC(=O)Oc1cc(Cl)nnc1-c1ccccc1 | -1.43% |  |
